Compound activity deposited in PubChem BioAssay by National Center for Advancing Translational Sciences (NCATS).
Many of the other results were omitted from the sample, so hits are more common in it than they were.
15-hLO-2 inh: blocks human 15-lipoxygenase 2 activity | Potency, µM (top dose mostly 57.1 µM), hits mostly inhibitors | 110,000 compounds, 0.56% hits | O15296 | purified 15hLO-2, xylenol orange hydroperoxide absorbance | AID 881; also: nearly all actives have a fitted effect of over 60% in size
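Purified human 15hLO-2 (50 nM) preincubated 15 min with compound, then 45 uM arachidonic acid for 90 min at RT in 25 mM Hepes pH 7.5, 0.01% Triton X-100. Hydroperoxide detected by Fe-xylenol orange; 573/405 nm absorbance ratio.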
ALOX12 inhib: blocks human 12-lipoxygenase activity; 150,000 compounds, 0.12% hits; Potency, µM (titrated, usually from 57.1 µM), actives largely listed as inhibitors; P18054; AID 1452; purified 12-hLO, xylenol orange hydroperoxide absorbance; also: nearly all actives have a fitted effect of over 55% in size
Target sequence (P18054 whole entry, looked up): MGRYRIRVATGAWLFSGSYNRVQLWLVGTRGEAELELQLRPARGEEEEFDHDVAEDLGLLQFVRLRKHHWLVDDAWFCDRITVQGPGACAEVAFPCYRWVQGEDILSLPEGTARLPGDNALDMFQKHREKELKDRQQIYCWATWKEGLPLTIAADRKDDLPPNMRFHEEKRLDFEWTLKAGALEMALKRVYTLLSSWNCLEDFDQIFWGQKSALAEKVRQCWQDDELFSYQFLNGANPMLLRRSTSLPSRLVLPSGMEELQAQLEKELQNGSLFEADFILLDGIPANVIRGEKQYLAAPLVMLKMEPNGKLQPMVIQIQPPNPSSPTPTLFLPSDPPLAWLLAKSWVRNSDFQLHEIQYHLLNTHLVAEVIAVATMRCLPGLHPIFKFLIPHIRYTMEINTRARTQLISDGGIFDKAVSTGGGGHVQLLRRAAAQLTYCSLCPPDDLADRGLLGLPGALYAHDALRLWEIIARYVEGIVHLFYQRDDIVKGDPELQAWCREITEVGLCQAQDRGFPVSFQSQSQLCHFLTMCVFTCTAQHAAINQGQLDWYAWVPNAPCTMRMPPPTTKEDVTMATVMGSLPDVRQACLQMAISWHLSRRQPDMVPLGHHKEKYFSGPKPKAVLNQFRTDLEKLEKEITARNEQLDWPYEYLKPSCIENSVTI
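Purified human 12hLO (150 nM), preincubated 15 min with compound, then 40 uM arachidonic acid for 30 min, room temperature, Hepes pH 7.0 with 0.01% Triton X-100. Hydroperoxide detected by ferrous iron/xylenol orange; 573/405 nm absorbance ratio gives reaction progress.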
Numbers stand for hits; [ ] = another dose, or the depositor's remark. Calls follow the shape of the dose curve; as a rule, active = well fitted curve in the direction sought with a large enough effect; inconclusive = small, poorly fitted or top-dose-only effect, or another doubt; inactive = no such curve, though single readings can be large; an effect the other way counts as inactive or inconclusive.

For O=C1S/C(=C\c2ccc(N3CCOCC3)o2)C(=O)N1Cc1c(F)cccc1Cl the results were 15-hLO-2 inh 6.31µM and ALOX12 inhib inactive.
For Cc1cccc(OCC(=O)NC(=S)N2CCCc3ccccc32)c1 the results were 15-hLO-2 inh 20µM and ALOX12 inhib inactive.
`O=[N+]([O-])c1ccc(N/N=C/c2c[nH]c3ccccc23)cc1` gave 15-hLO-2 inh inconclusive and ALOX12 inhib inactive.
`COc1cc(/C=C2/C(=O)NN(c3cccc(F)c3)C2=O)ccc1OC(=O)c1ccco1` gave ALOX12 inhib inactive.
Cn1c(O)c(N=N/C(=N/c2ccccn2)c2ccccn2)c2cc(Br)ccc21 was read as ALOX12 inhib inactive.
For CCOc1ccccc1NC(=S)NC(=O)CCCOc1ccc(Cl)cc1Cl the results were 15-hLO-2 inh 15.8µM and ALOX12 inhib inconclusive.
For O=C1S/C(=C/c2ccc(N3CCOCC3)o2)C(=O)N1Cc1c(F)cccc1Cl the results were 15-hLO-2 inh inconclusive and ALOX12 inhib inactive.
For OC(CNCc1ccccc1)Cn1ccc2ccccc21 (centres undefined) the results were ALOX12 inhib inactive.
`C[C@H]1[C@H](C)CC[C@]2(C(=O)O)CC[C@]3(C)C(=CC[C@@H]4[C@]5(C)C[C@H](O)[C@@H](O)[C@@](C)(CO)[C@@H]5[C@H](O)C[C@@]43C)[C@H]12` gave 15-hLO-2 inh inactive[11.4 µM] and ALOX12 inhib inactive[11.4 µM].
CN1c2cccc3cccc(c23)N(C)C1(C)C was read as 15-hLO-2 inh 15.8µM and ALOX12 inhib inactive.
Screening COc1ccc(CNC(=S)Nc2cc(C)ccc2C)cc1 returned 15-hLO-2 inh inconclusive and ALOX12 inhib inactive.
CCCCCCc1cc2cc(-c3nnc(-c4ccccc4O)o3)c(=O)oc2cc1O was read as 15-hLO-2 inh 25.1µM and ALOX12 inhib inactive.
Screening O=C1NN(c2ccccc2)C(=O)/C1=C\c1cccc(OC(=O)c2cccs2)c1 returned 15-hLO-2 inh 15.8µM and ALOX12 inhib inconclusive.
Screening Cc1cccc(C)c1-n1c(C)cc(/C=N/NC(N)=S)c1C returned 15-hLO-2 inh 20µM and ALOX12 inhib inconclusive.
For CC[n+]1c(/C=C2/C=C(C)CC(C)(C)C2)sc2ccc(OC)cc21 the results were 15-hLO-2 inh 25.1µM and ALOX12 inhib inactive.
Screening COc1cc([C@@H](O)CO)ccc1OS(=O)(=O)O returned 15-hLO-2 inh inactive and ALOX12 inhib inactive.
COC(=O)C1=C(C(=O)OC)[C@@H]2N(Cc3ccccc3)c3ccccc3[C@@]23C[C@@H](C(=O)OC)N(C(=O)c2ccco2)C3=N1 was read as ALOX12 inhib inactive[11.4 µM].
`COC(=O)N1C(/C=C/c2ccc3c(c2)OCO3)=Cc2ccccc2C1CC(C)=O` (centres undefined) gave ALOX12 inhib inactive[11.4 µM].
`COCCNC(=O)c1ccc(Cc2nc3ccccc3[nH]2)cc1` gave ALOX12 inhib inactive.
For c1ccc2c[n+](CCCC[n+]3ccc4ccccc4c3)ccc2c1 the results were 15-hLO-2 inh inactive[11.4 µM] and ALOX12 inhib inactive[11.4 µM].
Screening CC[n+]1c(/C=C2\C=C(C)CC(C)(C)C2)sc2ccccc21 returned 15-hLO-2 inh 25.1µM and ALOX12 inhib inactive.
`CSC(=NC1CCCCC1)NS(=O)(=O)c1ccccc1` gave 15-hLO-2 inh inactive and ALOX12 inhib inactive.
Screening O=C1NN(c2ccc(Cl)c(Cl)c2)C(=O)/C1=C/c1cccc(OC(=O)c2cccs2)c1 returned 15-hLO-2 inh 10µM and ALOX12 inhib inconclusive.
COc1ccc(CCNC(=S)Nc2cccc(C)c2C)cc1 was read as 15-hLO-2 inh 25.1µM and ALOX12 inhib inconclusive.
CCCCc1ccc(C2C(C#N)=C(N)SC(N)=C2C#N)s1 was read as 15-hLO-2 inh 12.6µM and ALOX12 inhib inconclusive.
Screening CSc1nncc(/C(C)=N\Nc2cccc(C)c2)n1 returned 15-hLO-2 inh 3.16µM and ALOX12 inhib inactive.
Screening CCCC[S@@](=N)(=O)CC[C@@H](N)C(=O)O returned 15-hLO-2 inh inactive and ALOX12 inhib inactive.
`O=C(COc1ccc(Cl)cc1Cl)NC(=S)N1CCCc2ccccc21` gave 15-hLO-2 inh inconclusive and ALOX12 inhib inactive.
COc1ccc(CCNC(=S)Nc2cc(C)ccc2C)cc1 was read as 15-hLO-2 inh 25.1µM and ALOX12 inhib 7.94µM.
Screening Oc1ccccc1C(Sc1nc2ccccc2s1)Sc1nc2ccccc2s1 returned 15-hLO-2 inh inconclusive and ALOX12 inhib inactive[11.4 µM].
CCOc1cc(/C=C2/C(=O)N(c3ccccc3)N=C2C)ccc1OC(=O)c1cccs1 was read as 15-hLO-2 inh inconclusive and ALOX12 inhib inactive.
`CCOC(=O)/C(C#N)=C/c1ccc(OC(=O)c2ccco2)c(OCC)c1` gave ALOX12 inhib inactive.
Screening COc1cc2c(C)c3c4c(cc(OC)c(OC)c4c2cc1OC)CCN3C returned 15-hLO-2 inh inactive and ALOX12 inhib inactive.
Screening CC(Oc1ccc(Br)cc1)C(=O)NCc1cccnc1 (centres undefined) returned ALOX12 inhib inactive.
COC(=O)C1=C(C(=O)OC)[C@@H]2N(C)c3ccccc3[C@@]23C[C@@H](C(=O)OC)N(S(=O)(=O)c2ccc4c(c2)OCCN4C)C3=N1 was read as ALOX12 inhib inactive[11.4 µM].
`CC(=NC1CCCCC1)C1=C(O)c2ccccc2C1=O` gave 15-hLO-2 inh 15.8µM and ALOX12 inhib inactive.
For CCCCCCCCCC(=O)N[C@@H](CN1CCOCC1)[C@@H](O)c1ccccc1 the results were 15-hLO-2 inh inactive and ALOX12 inhib inactive.
CSc1nncc(/C(C)=N\Nc2ccccc2)n1 was read as 15-hLO-2 inh inconclusive and ALOX12 inhib inactive.
`CCOc1ccccc1OCC(=O)Nc1ccc(Cl)cc1Cl` gave 15-hLO-2 inh inactive and ALOX12 inhib inactive.
For COc1cc2c(C=O)c3c4c(cc(OC)c(OC)c4c2cc1OC)CCN3C the results were 15-hLO-2 inh 31.6µM and ALOX12 inhib inconclusive.
Screening N#C/C(=C\c1ccc(O)c(O)c1)C(=O)OCCc1cccs1 returned 15-hLO-2 inh 12.6µM and ALOX12 inhib inconclusive.
`Cc1ccccc1-n1c(C)cc(/C=N/NC(=O)c2ccncc2)c1C` gave 15-hLO-2 inh inactive and ALOX12 inhib inactive.
Screening CCN(CC)CCCCNC(=O)c1ccc(Cc2nc3ccccc3[nH]2)cc1 returned ALOX12 inhib inactive.
`CC[n+]1c(/C=C2\C=C(C)CC(C)C2)sc2ccccc21` (centres undefined) gave 15-hLO-2 inh inconclusive and ALOX12 inhib inactive.
`CN1c2ccccc2N(C)C1(C)c1cccc2ccccc12` gave ALOX12 inhib inactive.
`O=[N+]([O-])c1ccc(N/N=C/c2ccc[nH]2)cc1` gave ALOX12 inhib 6.31µM.
Screening COC(=O)[C@H]1[C@@H]2C[C@H]3c4[nH]c5ccccc5c4CCN3C[C@@H]2CC[C@@H]1O returned 15-hLO-2 inh inactive and ALOX12 inhib inactive.
For COc1ccc(CNC(=S)Nc2ccccc2C)cc1 the results were 15-hLO-2 inh inactive and ALOX12 inhib inactive.
For C[C@H]1CN(S(=O)(=O)c2cccc3cnccc23)CCN1 the results were 15-hLO-2 inh inactive and ALOX12 inhib inactive.
Screening CCCCCCc1cc2cc(-c3nnc(-c4ccccc4OC)o3)c(=O)oc2cc1O returned 15-hLO-2 inh inconclusive and ALOX12 inhib inactive.
For Oc1ccccc1NCC(O)Cn1ccc2ccccc21 (centres undefined) the results were 15-hLO-2 inh 12.6µM and ALOX12 inhib inactive.
`CCOc1ccc(C2C(C#N)=C(N)SC(N)=C2C#N)c(OCC)c1` gave 15-hLO-2 inh inactive[11.4 µM] and ALOX12 inhib inactive.
`C[C@H]1Cc2c(COc3ccccc3)nc3c(c2CO1)CN(C(=O)C1CCCCC1)CC3` gave ALOX12 inhib inactive[11.4 µM].
